Bioassay records (PubChem)
An excerpt weighted towards active compounds, which were near 12% of everything screened.
Sfp inh = qHTS Assay for Inhibitors of Bacillus subtilis Sfp phosphopantetheinyl transferase (PPTase); 4'-phosphopantetheinyl transferase ffp (Bacillus subtilis), Q9F4F7; Biochemical Sfp PPTase activity, qHTS; Potency, µM, for the others: largest response in the series, negative = inhibition, usual class: inhibitors; 3.5% of 310,000 active; AID 1490, 2009;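 note: the enzyme is Sfp with the accession as filed and its product quenches rhodamine fluorescence; 0% = enzyme reaction without inhibitor and -100% = no enzyme wells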
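Compounds were incubated with enzyme (final 15 nM) for 15 min at room temperature before substrate addition started the reaction. Fluorescence at 525 nm excitation, 598 nm emission was recorded immediately and after 30 minutes.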
VP16 counter = VP16 counterscreen qHTS for inhibitors of ROR gamma transcriptional activity; Drosophila S2 Gal4-VP16 UAS-luciferase, luminescence, 20 h; Potency, µM (doses to about 53.6 µM), without a hit: at the highest dose activity, negative = inhibition, hits mostly inhibitors; 3.5% of 310,000 active;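 note: Gal4-VP16 expression switched on by copper sulfate through the metallothionein promoter; nearly all actives have a fitted effect of over 50% in size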
ALDH1A1 inh = qHTS Assay for Inhibitors of Aldehyde Dehydrogenase 1 (ALDH1A1) | Purified ALDH1A1, NADH fluorescence, propionaldehyde substrate | Potency, µM (top dose mostly 75.3 µM), for the others: at the highest dose activity, negative = inhibition, actives largely listed as inhibitors | 7.3% of 220,000 active | AID 1030, 2008; active = well fitted inhibition curve with a large enough effect, not every such curve was filed as active; inconclusive = small, poorly fitted or top-dose-only effect, or another doubt; inactive = no such curve, though single readings can be large or run the other way;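 note: plate controls were no enzyme wells and a reference inhibitor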
Target sequence (P00352 whole entry, looked up): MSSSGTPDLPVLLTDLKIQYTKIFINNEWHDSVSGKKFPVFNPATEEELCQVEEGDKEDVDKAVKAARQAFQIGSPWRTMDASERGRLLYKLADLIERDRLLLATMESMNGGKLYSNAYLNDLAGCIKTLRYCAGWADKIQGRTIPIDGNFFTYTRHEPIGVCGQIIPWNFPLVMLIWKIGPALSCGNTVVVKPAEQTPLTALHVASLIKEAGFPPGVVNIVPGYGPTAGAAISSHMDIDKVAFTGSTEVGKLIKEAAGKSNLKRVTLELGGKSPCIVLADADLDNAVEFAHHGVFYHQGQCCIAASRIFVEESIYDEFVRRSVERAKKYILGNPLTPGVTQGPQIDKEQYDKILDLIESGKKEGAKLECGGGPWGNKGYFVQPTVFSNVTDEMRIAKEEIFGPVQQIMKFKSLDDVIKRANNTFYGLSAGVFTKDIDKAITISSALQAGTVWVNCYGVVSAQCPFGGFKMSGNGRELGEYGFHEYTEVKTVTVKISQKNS
RORg inh = qHTS for inhibitors of ROR gamma transcriptional activity. Nuclear receptor ROR-gamma (Mus musculus), P51450. Drosophila S2 Gal4-RORgamma UAS-luciferase reporter, 20 h. Potency, µM (doses to about 53.6 µM), for the others: at the top dose activity change, negative = inhibition, most hits filed as inhibitors. 5.4% of 310,000 active. AID 2551, 2010; note: nearly all actives have a fitted effect of over 60% in size
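Schneider cells (Drosophila), stable Gal4 DBD–ROR gamma + UAS-luc; 1 hr cmpd preincubation; Cu2+ induction 700 uM final; 20 hr ambient; luminescence.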
PLK1 PBD block = qHTS for Inhibitors of PLK1-PDB (polo-like kinase 1 - polo-box domain): Primary Screen | Serine/threonine-protein kinase PLK1 (Homo sapiens), P53350 | Plk1 PBD binding of FITC phosphopeptide, fluorescence polarization | Potency, µM, inactives show max response, negative = inhibition, actives largely listed as inhibitors | AID 720504, 2013 | 2.8% of 360,000 active; note: series mostly up to about 57 µM; nearly all actives have a fitted effect of over 65% in size
Starred values were filed as active, the others as inactive; u = inconclusive; x = not tested or not shown; ! = not active in a repeat; [ ] = remark or other dose. Unless noted, calls come from the whole dose curve; as a rule, active = well fitted curve in the direction sought with a large enough effect; inconclusive = small, poorly fitted or top-dose-only effect, or another doubt; inactive = no such curve, though single readings can be large; an effect the other way counts as inactive or inconclusive. Unless noted, % is set by controls: 0 for no effect and ±100 for the full control effect; potency is the fitted concentration of half-maximal effect.

SMILES	Sfp inh	VP16 counter	ALDH1A1 inh	RORg inh	PLK1 PBD block
COc1ccc(C(=O)N/C(=C\c2cccc([N+](=O)[O-])c2)C(=O)Nc2cccc(C(=O)O)c2)cc1	5%	-7%	13µM*	-5%	-3%
CC1(C)CN(Cc2ccccc2)C(=O)[C@H]1CC(=O)Nc1ccc(Br)cc1	x	x	x	x	-5%
COc1ccccc1NC(=O)N(Cc1ccco1)Cc1cc2cccc(C)c2[nH]c1=O	5%	-6%[0.365 µM]	u	8%	-8%
C/C(=N\NC(=O)c1cc(-c2cccc([N+](=O)[O-])c2)n[nH]1)c1ccccc1O	-5%	18µM*	-4%	3.2µM*	-17%
Cc1ccc(-c2nc3ccccc3c(=O)n2O)cc1	-14%	14µM*	x	u	4%
Cc1sc2nc(COC(=O)CNC(=O)c3ccc(C(C)(C)C)cc3)[nH]c(=O)c2c1C	2%	22%	8.9µM*	-31%	4%
NC(=O)/C=C\C(=O)Nc1cccc(C(F)(F)F)c1	-16%	13µM*	2.8µM*	u	-16%
CCc1nc(SCC(=O)c2cc(C)ccc2C)n[nH]1	56µM*	2%	u	u	u
Cc1ccc2c(nc3s/c(=C\c4ccc(-c5ccccc5C(=O)O)o4)c(=O)n32)c1C	-10%	-7%	x	0%	-20%
CC(C)N(Cc1ccccc1)C(=S)Nc1ccc(F)cc1	0%	-1%	-6%	-44%	0%
Cc1cc(C)n2nc(SCC(=O)NC3(C#N)CCCCC3)nc2n1	x	x	x	x	4%
O=C([C@H]1O[C@@H](n2ccc(=O)[nH]c2=O)[C@H](O)[C@@H]1O)N1CCN(c2ccc(Cl)cn2)CC1	x	x	x	x	-14%
Cc1ccc(S(=O)(=O)N(CC(=O)N2CCC(C(N)=O)CC2)c2cccc(C(F)(F)F)c2)cc1	9%	6%	13µM*	11%	-8%
COc1cc(NS(C)(=O)=O)c(OC)cc1NC(=O)c1ccccc1	6%	6%	25µM*	3%	3%
Cc1ccc(S(=O)(=O)NCC2NCCc3ccccc32)cc1 (stereo not drawn)	0%	6%	u	18µM*	-24%
COc1ccc(-n2c(SCC(=O)C(C)(C)C)nc3c(sc(=S)n3-c3ccccc3)c2=O)c(OC)c1	3.5µM*	u	x	-45%	3.8µM*
Cc1ccc(N/C(N)=N/c2nc(C)cc(C)n2)cc1	8%	-2%	10%	-5%	-9%
CS(=O)(=O)N(CC(=O)N1CCCC1)Cc1ccc(Cl)c(Cl)c1	9%	-8%	x	24%	-1%
C[C@@](N)(C(=O)O)[C@@H]1C[C@@H]1C(=O)O	-20%	x	2%	x	x
COc1cccc(OC)c1-c1nn2c(-c3ccco3)nnc2s1	-21%	6%	u	18%	3%
CC(=O)c1cccc(NC(=O)COc2ccccc2)c1	22%	x	12%	-5%[0.365 µM]	-5%
CC(=O)Nc1ccc(S(=O)(=O)NC2=C(N3CCN(C)CC3)C(=O)c3ccccc3C2=O)cc1	-10%	-30%	x	13µM*	-9%
Cc1cc(C(F)F)n2nc(C(=O)Nc3sc4c(c3C#N)CCC(C)C4)nc2n1 (stereo not drawn)	5%	1%	u	-13%	u
CC(=O)N1c2ccc(S(=O)(=O)N3CCCC(C(=O)N4CCCC(C)C4)C3)cc2CC1C (stereo not drawn)	7%	0%	x	u	-17%
COc1cc2[nH]c(=S)n(C3CC3)c(=O)c2cc1OC	-2%	18µM*	28µM*	3.5µM*	3%
SMILES	Sfp inh	VP16 counter	ALDH1A1 inh	RORg inh	PLK1 PBD block
CCCCn1c(SCC(=O)N2CCC(C)CC2)nc2ccsc2c1=O	-13%	-2%	11µM*	18%	-4%
CCOC(=O)c1cccc(NC(=O)CSc2nnnn2C)c1	5%	-1%	11%	u	0%
CCN(CC)S(=O)(=O)c1ccc(NC(=O)c2ccc(Sc3nncn3C)c([N+](=O)[O-])c2)cc1	2%	-4%	u	4%	-15%
Cn1c(=O)c(=O)n(C)c2cc([N+](=O)[O-])c([N+](=O)[O-])cc21	5%	u	-1%	7.9µM*	-16%
CCN(CC)CCOC(=O)c1ccc(N/C=C(/C#N)c2nc(-c3ccc(OC)cc3)cs2)cc1	56µM*	-20%	x	-31%	-8%
O=C(c1ccc(N2C(=O)C3CCCCC3C2=O)cc1)N1CCCCC1 (stereo not drawn)	11%	-5%	u	11%	-3%
CC(=O)OC[C@@H]1O[C@H](C/C=N\O[C@@H](C)CN2CCCCc3nc(C)c(C)cc32)C=C[C@@H]1OC(C)=O	23%	-9%[10 µM]	-8%[13.5 µM]	14%[10 µM]	x
CCN=C1S/C(=C\c2cc(OCC)c(O)cc2Br)C(=O)N1CC	-3%	-19%	0.89µM*	u	8%
CCC(C(=O)NCCN1CCN(C)CC1)n1c(C)c2cnn(-c3ccccc3)c(=O)c2c1C (stereo not drawn)	1%	-5%	22µM*	7%	-10%
Nc1ccccc1-c1n[nH]c(=S)s1	-25%	-1%	u	u	u
CC(=O)N1CCN(C(=O)c2ccc3c(c2)S(=O)(=O)c2ccccc2C3=O)CC1	16%	-1%	x	-17%	1%
COc1ccc(-n2ncc3c(N4CCC(C)CC4)ncnc32)cc1	-11%	u	x	8.9µM*	-10%
O=c1[nH]c2c(s1)C=Nc1ccccc1N2	10%	2%	-8%	7%[10 µM]	13µM*
Cc1ccc(NC(=S)N/N=C/c2c(Cl)cccc2Cl)c(C)c1	23%	0.89µM*	-5%	0.79µM*	-1%
COc1ccc(C(O)c2ncc(-c3cccc4ccccc34)[nH]2)cc1F (stereo not drawn)	x	x	x	x	3%
CCOC(=O)c1[nH]c(COC(=O)C2CC(=O)N(Cc3ccccc3)C2)c(C(=O)OCC)c1C (stereo not drawn)	-5%	4%	40µM*	-7%	-7%
CCOc1ccccc1NC(=O)C(=O)CC(=O)c1ccc(OC)cc1	-21%	4µM*	x	6.3µM*	-14%
C=CCNC(=S)Nc1cc(S(=O)(=O)N2CCOCC2)ccc1-n1cncn1	u	-1%	4.5µM*	36%	-13%
COc1ccc(C(=O)Nc2cc(C(=O)c3ccccc3)c(C)oc2=O)cc1	10µM*	10µM*	20µM*	-104%	-14%
COc1cc(C(=O)NC(=S)Nc2ccc3[nH]c(=O)[nH]c3c2)cc(OC)c1OC	-9%	5%	x	-22%	0%
Cc1ccc(S(=O)(=O)N(CC(=O)NCC2CCCO2)c2cccc([N+](=O)[O-])c2)cc1 (stereo not drawn)	-13%	-21%	14µM*	7%	0%
